Shown are actives, neighbours in structure and some others; about 7.5% of the full set was active somewhere.
NPC1 promoter act: activators of NPC1 promoter; Huh7 NPC1 promoter luciferase reporter, 24 h; Potency, µM (top dose mostly 9.22 µM), usual class: activators; 320,000 tested, 2.4% active; AID 485313; note: nearly all actives have a fitted effect of over 60% in size
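Huh7 reporter cells (NPC1 promoter driving luciferase) are dosed with compound for 24 h at 37 °C, 5% CO2; luciferase detection reagent is then added and luminescence measured after 10 min at ambient temperature.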
ELG1 genotox: induces genotoxicity in HEK293T cells with luciferase-tagged ELG1 | HEK293T ELG1-luciferase reporter, luminescence, 16 h | Potency, µM (highest dose often 46 µM), most hits filed as activators | 330,000 tested, 1.3% active | AID 504466; note: nearly all actives have a fitted effect of over 60% in size
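Luminescence read-out: rising ELG1-luciferase signal, reflecting elevated ELG1 protein under genetic stress, flags genotoxic compounds. Cells were treated for 16 hr at 37 °C before ONE-Glo detection.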
FLuc counter: firefly luciferase modulation, counter-screen for miR-21 project; P08659; purified FLuc, Km substrates, luminescence inhibition; Potency, µM (top dose mostly 57.5 µM), actives largely listed as inhibitors; 360,000 tested, 6.9% active; AID 588342; note: nearly all actives have a fitted effect of over 55% in size
Target sequence (P08659 whole entry, looked up): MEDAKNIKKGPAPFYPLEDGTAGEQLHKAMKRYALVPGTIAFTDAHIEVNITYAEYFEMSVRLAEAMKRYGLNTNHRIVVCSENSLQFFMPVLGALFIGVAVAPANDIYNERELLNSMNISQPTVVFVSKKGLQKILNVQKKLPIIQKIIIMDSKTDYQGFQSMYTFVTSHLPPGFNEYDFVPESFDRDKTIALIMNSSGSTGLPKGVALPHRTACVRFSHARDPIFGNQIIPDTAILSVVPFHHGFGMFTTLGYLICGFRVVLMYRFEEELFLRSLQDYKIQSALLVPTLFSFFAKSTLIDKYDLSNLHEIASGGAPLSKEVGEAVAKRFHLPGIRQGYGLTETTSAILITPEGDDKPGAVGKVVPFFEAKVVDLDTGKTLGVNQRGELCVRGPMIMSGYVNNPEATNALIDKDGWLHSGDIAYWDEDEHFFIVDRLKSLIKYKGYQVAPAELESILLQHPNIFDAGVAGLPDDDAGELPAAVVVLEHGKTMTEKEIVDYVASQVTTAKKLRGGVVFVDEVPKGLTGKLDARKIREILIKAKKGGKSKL
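Purified P. pyralis luciferase, 10 nM final, with Km-level 10 uM D-luciferin and 10 uM ATP in 50 mM Tris acetate pH 7.5, 10 mM Mg acetate, 0.01% Tween-20, 0.05% BSA; 6-point qHTS titration about 60 µM downward; luminescence read.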
SMN2 splice enh: enhancers of SMN2 splice variant expression. HEK293 SMN2-luciferase splicing reporter, luminescence, 30-36 h. Potency, µM (doses to about 46.1 µM), most hits filed as activators. 210,000 tested, 2.8% active; note: nearly all actives have a fitted effect of over 55% in size
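HEK293 cells carry an SMN2 minigene-luciferase reporter in which exon 7 inclusion puts luciferase in frame. Cells were seeded at 2000 cells/well, attached for 10-12 hours, then exposed to compounds for 30-36 hours at 37C before ONE-Glo luminescence.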
Rab9 promoter act: Rab9 promoter activation | AID 485297 | 320,000 tested, 2.8% active | Potency, µM (doses to about 9.22 µM), most hits filed as activators | Huh7 Rab9 promoter-luciferase reporter, luminescence, 24 h; note: nearly all actives have a fitted effect of over 60% in size
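Huh7 reporter line, Rab9 promoter upstream of luciferase. Compound exposure 24 h at 37 °C in reduced-serum medium with 10% FBS. Read-out: luminescence.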
Numbers stand for hits; 0 = inactive; ? = inconclusive; - = no result shown; [ ] = another dose, or the depositor's remark. Calls come from the whole dose curve; as a rule, active = well fitted curve in the direction sought with a large enough effect; inconclusive = small, poorly fitted or top-dose-only effect, or another doubt; inactive = no such curve, though single readings can be large; an effect the other way counts as inactive or inconclusive.

SMILES	NPC1 promoter act	ELG1 genotox	FLuc counter	SMN2 splice enh	Rab9 promoter act
NC(=O)c1cc([N+](=O)[O-])ccc1NCc1cccc2ccccc12	0	0	0	-	0
Brc1ccc(-c2nc(-c3ccccn3)no2)o1	0.56µM	?	1.5µM	2.5µM	?
COc1ccc(CCNC(=O)c2cc(-c3ccc(C)c(C)c3)nc3ccccc23)cc1OC	-	-	2.69µM	-	-
CN(Cc1ccccc1)Cn1ccnc1	-	-	-	0[9.22 µM]	-
CN(C)c1ccc(/C=C/c2cccc[n+]2[O-])cc1	?	?	19µM	-	2.51µM
Cn1c(=O)c(=O)n(C)c2cc(N3CCOCC3)c(NS(=O)(=O)c3ccc(Br)cc3)cc21	0	0	0	-	0
COc1ccc(OCCC(=O)N2CCOCC2)cc1	0	0	0	0	0
O=C(Nc1ccsc1C(=O)O)c1ccc(Cl)cc1	2.8µM	23µM	8.5µM	-	4µM
Cc1sc(N)nc1-c1ccc2c(c1)OCCO2	0	0	?	-	0
O=C(N/N=C/c1cccc([N+](=O)[O-])c1)C1COc2ccccc2O1 (configuration not stated)	0	0	0	-	0
COCCn1c(C)cc(C(=O)COc2nc3ccccc3nc2C)c1C	0	0	0	0	0
C/C(=N/OC(=O)c1ccc(Cl)cc1Cl)c1oc(C)nc1C	0	0	7.6µM	-	0
CCc1ccc2c(c1)C(=O)c1ccccc1C2=O	?	?	6µM	16µM	?
O=C(Nc1nc(-c2ccc(Cl)s2)cs1)c1ccco1	?	?	15.1µM	?	3.16µM
CCC(CO)Oc1cc(NC(=O)c2ccccc2Cl)c2ncn(C(C)C)c2c1 (configuration not stated)	-	0	-	-	-
Cc1cccc(-c2nnc(-c3cccc(NC(=O)Cc4cccs4)c3)o2)c1	0	0	12µM	0	0
Cc1cc(C)n2nc(SC(C)C(=O)NC3CCCCC3C)nc2n1 (configuration not stated)	0	0	0	-	0
CCOC(=O)c1c(C)oc2c1c1c(c3ccccc32)OCN(CCCC(=O)O)C1	?	?	19µM	-	?
Cc1ccc(NC(=O)CSc2nc3nc(C)c(Cc4ccccc4)c(C)n3n2)cc1	-	-	0	-	-
COc1ccc(/C=N/OC(=O)Nc2ccccc2OC)cc1	0	?	8.5µM	16µM	?
Fc1ccc(-n2nnc(-c3ccnc4ccccc34)n2)cc1	0	?	2.1µM	-	4µM
COc1ccc(NC(=O)/C(C#N)=C\c2ccc(Br)o2)cc1	0	0	0	-	0
CCOc1ccc(NC(=O)c2nsc(Cl)c2Cl)cc1	2.2µM	4.6µM	4.8µM	-	1.4µM
O=C(Nc1ccc(F)c(Cl)c1)N1CCC(CN2CCc3ccccc3C2)CC1	-	-	0	-	-
O=C(ONc1ccc(N=NC(=O)c2ccccc2O)cc1)c1ccccc1	?	10.3µM	8.49µM	-	3.98µM
SMILES	NPC1 promoter act	ELG1 genotox	FLuc counter	SMN2 splice enh	Rab9 promoter act
CCOC(=O)CSc1nc2ccccc2c(=O)n1NC(=O)c1ccccc1	?	?	?	16µM	3.5µM
CCOC(=O)c1c(C)[nH]c(C)c1S(=O)(=O)NCC(=O)Nc1ccc(C)cc1C	-	-	0	-	-
Cc1ccc2nc(-c3ccco3)c(Nc3ccc4c(c3)OCCO4)n2c1	-	-	10.7µM	0	-
O=C(Nc1ccc(C(=O)N2CCOCC2)cc1)Nc1cccc2ccccc12	0	?	15.1µM	0	0
CC(=O)Nc1cccc(C(=O)OCC(=O)c2ccccc2Cl)c1	3.55µM	?	?	0	0.794µM
COC(=O)CN1C(=O)Nc2ccc(Br)cc2C1c1ccccc1Cl (configuration not stated)	0	0	0	0	0
Cc1cc(C)c(-c2n[nH]c3c2C(c2ccccc2F)N(Cc2ccco2)C3=O)c(O)c1 (configuration not stated)	-	-	0	0	-
O=C(Nc1ccccc1)c1ccc(C(=O)Nc2ccccc2)nc1	?	?	0	0	2µM
Cn1cccc1C(=O)C(=O)Nc1ccc(F)c(F)c1	2µM	?	11µM	11µM	1.3µM
O=C(NC(=S)Nc1cc(-c2nc3ccccc3[nH]2)ccc1Cl)c1ccc2c(c1)OCO2	0	0	6.7µM	0	0
O=C(O)COc1ccc(/C=C/c2nc3ccc([N+](=O)[O-])cc3s2)cc1	0	0	4.8µM	-	0
CC(Oc1ccc(Cl)cc1Cl)c1nc(-c2ccc(NC(=O)c3ccco3)cc2)no1 (configuration not stated)	0	?	15µM	0	?
COCC(C)n1c(C)cc(C(=O)COC(=O)c2nn(C)c(=O)c3ccccc23)c1C (configuration not stated)	-	0	-	-	-
O=S(=O)(NCc1ccccc1)NCc1ccc(Cl)cc1Cl	0	0	0	-	0
COc1ccc(-c2nnc(N(C)C(=O)C3CCCO3)s2)cc1 (configuration not stated)	2.5µM	?	13µM	11µM	2µM
COc1ccc(C(=O)NNC(=O)C(Cc2ccc(O)cc2)NC(=O)c2ccccc2NC(=O)c2ccc(OC)cc2)cc1 (configuration not stated)	0	0	?	-	0
O=C1C2C3C=CC(C4CC34)C2C(=O)N1/N=C/c1cccs1 (configuration not stated)	0	0	16.9µM	0	0
CCOC(=O)N1N=C(c2ccccc2)CC1(O)C(F)(F)F (configuration not stated)	3.5µM	?	13µM	?	2.2µM
CC(C)OC(=O)c1ccc2nc3ccccc3nc2c1	2.8µM	?	1.7µM	-	0.71µM
O=C(CSc1n[nH]c(=O)n1Cc1ccco1)c1ccc2c(c1)OCCO2	0	?	15.1µM	-	?
COc1ccccc1C(=O)NCCOc1ccc(C(C)(C)C)cc1	0	0	0	-	0
CC(Oc1cccc(Br)c1)C(=O)NNC(=O)CCNC(=O)c1ccccc1Cl (configuration not stated)	0	0	0	-	0
C=CCn1c(C)cc(C(=O)Cn2nc(C(=O)O)c3ccccc3c2=O)c1C	?	?	0.48µM	11µM	?
C=CCNC(=O)Nc1ccc2oc(C)nc2c1	0	0	0	0	0
CCCCC[C@H](O)/C=C/C1=C(C/C=C\CCCC(=O)O)C(=O)CC1	-	-	-	0	-
SMILES	NPC1 promoter act	ELG1 genotox	FLuc counter	SMN2 splice enh	Rab9 promoter act
c1ccc(-c2nc3c4ccccc4ccn3c2CN2CCCCC2)cc1	0	0	5.4µM	-	0
C=CCn1c(SCC(=O)NNC(=S)Nc2ccccc2)nnc1-c1ccccc1	0	0	0	-	0
COc1ccc(CNC(=O)c2cc(-c3cccs3)nc3ccccc23)c(OC)c1	-	-	0	0	-
CN(C)c1ccc(C2CC(c3ccccc3)=Nc3nc(-c4ccccc4)cn32)cc1 (configuration not stated)	0	0	13.5µM	0	0
CCCNC(=O)C(Cc1ccc(Cl)cc1)NC(=O)c1ccc(-c2ccccc2)cc1 (configuration not stated)	0	?	0	-	0
O=C(Nc1cc(Br)c(O)c(Br)c1)c1cccc(NC(=O)c2ccco2)c1	0	0	10.7µM	-	0
COc1ccc(-c2cc(C(=O)Nc3ccc(O)cc3)c3ccccc3n2)cc1OC	0	0	5.36µM	-	0
COc1ccc(/C(C)=N/Nc2cccc(C(=O)O)c2)cc1OC	1µM	5.2µM	3.8µM	10µM	1.1µM
Cc1ccc(NC(=O)N2CCC(C(=O)c3ccc(F)cc3)CC2)cc1	0	0	0	-	0
C=CCn1c(SCc2c(C)noc2C)nc2cc(C(=O)O)ccc2c1=O	0	?	0	0	0
COc1ccc(-c2csc(NC(=O)Cc3cc(OC)c(OC)c(OC)c3)n2)cc1OC	0	0	0	-	0
O=C(O)/C=C/C(=O)Nc1cccc2cccnc12	0	0	?	-	0
CC1CCN(S(=O)(=O)c2nnc(NC(=O)c3cccc([N+](=O)[O-])c3)s2)CC1	0	0	?	-	0
COc1ccccc1Nc1nc(-c2sc(NC(=O)c3ccccc3)nc2C)cs1	0	0	21µM	0	0

Compound activity as filed in PubChem BioAssay.
